KB-V1 MDR tox: qHTS assay for MDR1-selective chemotherapeutics: Primary screen using the drug-selected MDR subline cells KB-V1; KB-V1 MDR cells viability, CellTiter-Glo, 72 h; Potency, µM (top dose mostly 46.1 µM), hits mostly cytotoxic; hit rate 3.4% among 400,000; further: nearly all actives have a fitted effect of over 60% in size
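Potencies derive from concentration-effect curves fitted to normalized luminescence (CellTiter-Glo) of KB-V1 cells treated for 72 h at 37 degrees C in phenol-red-free DMEM containing 10% FBS.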
HT1080-NT tox: qHTS for induction of synthetic lethality in tumor cells producing 2HG: qHTS for the HT-1080-NT fibrosarcoma cell line; HT-1080-NT fibrosarcoma viability, CellTiter-Glo ATP luminescence, 48 h; Potency, µM (top dose mostly 46.1 µM), hits mostly cytotoxic; hit rate 1.6% among 360,000;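 further: NT is the 2HG producing partner of a matched IDH1 knockdown line; nearly all actives have a fitted effect of over 55% in size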
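Compounds were tested in concentration-response format on HT-1080-NT cells for 48 hours at 37 degrees C. Cell viability came from CellTiter-Glo luminescence; curves were classified by r2, response magnitude and activity.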
KB-3-1 tox: qHTS assay for MDR1-selective chemotherapeutics: Primary screen using the parental adenocarcinoma cell KB-3-1. Potency, µM (top dose mostly 46.1 µM), most hits filed as cytotoxic. KB-3-1 viability, CellTiter-Glo ATP luminescence, 72 h. hit rate 1.4% among 400,000; further: nearly all actives have a fitted effect of over 60% in size
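Using CellTiter-Glo luminescence, growth of non-resistant KB-3-1 adenocarcinoma cells is assessed 72 h after pin-tool compound addition at 37 °C. Normalized responses across the concentration series yield fitted curves.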
MCF10A rerep: A quantitative high throughput screen for small molecules that induce DNA re-replication in MCF 10a normal breast cells; MCF 10A DNA re-replication, Hoechst nuclear intensity, 48 h; Potency, µM (titrated, usually from 46.1 µM), most hits filed as activators; hit rate 2.9% among 350,000; AID 624296, 2012; further: nearly all actives have a fitted effect of over 50% in size
SW480 rereplic: A quantitative high throughput screen for small molecules that induce DNA re-replication in SW480 colon adenocarcinoma cells. AID 624297, 2012. Potency, µM (doses to about 46.1 µM), actives largely listed as activators. SW480 DNA re-replication, Hoechst DNA content imaging, 48 h. hit rate 1.8% among 340,000; further: nearly all actives have a fitted effect of over 55% in size
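Image-based read-out: total Hoechst fluorescence of nuclei (405 nm excitation, 500-530 nm emission), with hits raising the fraction of high-intensity nuclei. SW480 colon cells incubated 48 hr with compounds at 37 C.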
HT1080 IDH1KD tx: qHTS for induction of synthetic lethality in tumor cells producing 2HG: qHTS for the HT-1080-IDH1KD cell line | hit rate 2% among 360,000 | Potency, µM (doses to about 46.1 µM), hits mostly cytotoxic | HT-1080 IDH1 knockdown viability, ATP luminescence, 48 h
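In this qHTS, HT-1080 cells depleted of IDH1 are exposed for 48 h at 37 °C to compound titrations. Toxicity is scored from CellTiter-Glo luminescence, with DMSO as full viability and medium alone as none.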
A number is an active result. Hits are enriched below; roughly 8% of the tested compounds scored in any of these assays. The call rests on the fitted dose curve; in most records, active means well fitted curve in the direction sought with a large enough effect; inconclusive means small, poorly fitted or top-dose-only effect, or another doubt; inactive means no such curve, though single readings can be large; an effect the other way counts as inactive or inconclusive.

Screening OC(CN1CCN(Cc2ccccc2)CC1)Cn1c2ccccc2c2ccccc21 (stereo not drawn) returned KB-V1 MDR tox 23.1µM, HT1080-NT tox inconclusive, KB-3-1 tox inconclusive, MCF10A rerep inconclusive and HT1080 IDH1KD tx inconclusive.
`CC(=O)Nc1cccc(NC(=O)/C=C/c2ccc(S(=O)(=O)N3CCOCC3)cc2)c1` gave KB-V1 MDR tox inactive, HT1080-NT tox inactive, KB-3-1 tox inactive, MCF10A rerep inactive, SW480 rereplic inactive and HT1080 IDH1KD tx inactive.
CC(C)(C)CC(C)(C)NC(=S)NC1CCN(Cc2ccccc2)CC1 was read as KB-V1 MDR tox 5.2µM, HT1080-NT tox inactive, KB-3-1 tox inconclusive, MCF10A rerep inconclusive, SW480 rereplic inconclusive and HT1080 IDH1KD tx inactive.
For COc1ccc(-c2nc(-c3ccccc3)c(-c3cc([N+](=O)[O-])ccc3C)[nH]2)cc1OC the results were KB-V1 MDR tox inactive, HT1080-NT tox inactive, KB-3-1 tox inconclusive, MCF10A rerep inactive, SW480 rereplic inactive and HT1080 IDH1KD tx inactive.
For O=S(=O)(c1ccccc1)c1nnn2c1nc(NC1CCCCCC1)c1sccc12 the results were KB-V1 MDR tox inactive and KB-3-1 tox inactive.
CCCCCc1c(-c2ccc(Cl)cc2)ncn1CCc1ccccc1OC was read as KB-V1 MDR tox 12µM, HT1080-NT tox inconclusive, KB-3-1 tox inconclusive and HT1080 IDH1KD tx 16µM.
O=C(O)/C=C/C(=O)c1c(-c2ccccc2)[nH]c2ccccc12 was read as KB-V1 MDR tox inactive, HT1080-NT tox inactive, KB-3-1 tox inactive, MCF10A rerep 21µM, SW480 rereplic inconclusive and HT1080 IDH1KD tx inactive.
Screening Cc1ccc(/C=C2/Sc3ccccc3N(CC(=O)NCCCOC(C)C)C2=O)cc1 returned KB-V1 MDR tox 23µM, HT1080-NT tox inactive, KB-3-1 tox inactive, MCF10A rerep inconclusive, SW480 rereplic inactive and HT1080 IDH1KD tx inactive.
Screening O=C(NCc1cccc(C(F)(F)F)c1)c1csc([C@@H]2C[C@H](O)[C@@H](CO)O2)n1 returned KB-V1 MDR tox inactive, HT1080-NT tox inactive, KB-3-1 tox inactive and HT1080 IDH1KD tx inactive.
Screening CCCCCCc1cc2cc(C(=O)Nc3cccc(OC)c3)c(=O)oc2cc1O returned KB-V1 MDR tox 6.5µM, HT1080-NT tox inactive, KB-3-1 tox 7.3µM, MCF10A rerep inconclusive, SW480 rereplic inconclusive and HT1080 IDH1KD tx inactive.
`CCSC1=NC2(CCN(C(=O)NC3CCCCC3)CC2)N=C1c1ccc(Cl)cc1` gave KB-V1 MDR tox inactive and KB-3-1 tox inconclusive.
`c1cc(CNc2ccc3c(c2)OCO3)ccn1` gave KB-V1 MDR tox inactive, HT1080-NT tox inactive, KB-3-1 tox inactive, MCF10A rerep inactive, SW480 rereplic inactive and HT1080 IDH1KD tx inactive.
Screening COc1ccc(OC)c(NC(=O)c2nnn(Cc3ccccc3C)c2N)c1 returned KB-V1 MDR tox inactive, KB-3-1 tox 9.2µM, MCF10A rerep inconclusive and SW480 rereplic inactive.
CCOC(=O)c1ccc(NC(=O)CSc2nc3ccccc3c(=O)n2CCNC(C)=O)cc1 was read as KB-V1 MDR tox inactive and KB-3-1 tox inactive.
`COc1ccc(CNCCNC(=O)c2nonc2N)cc1OC` gave KB-V1 MDR tox inactive, HT1080-NT tox inactive, KB-3-1 tox inactive, MCF10A rerep inactive, SW480 rereplic inactive and HT1080 IDH1KD tx inactive.
`CSc1nnc(CCNC(=O)OC(C)(C)C)o1` gave KB-V1 MDR tox inactive, HT1080-NT tox inactive, KB-3-1 tox inactive, MCF10A rerep inactive, SW480 rereplic inactive and HT1080 IDH1KD tx inactive.
`CN(C)c1ccc(/C=N/NC(=O)C(=O)/C=C2\NC3(CCCC3)Cc3ccccc32)cc1` gave KB-V1 MDR tox 18.4µM, HT1080-NT tox inactive, KB-3-1 tox inactive, MCF10A rerep inactive, SW480 rereplic inactive and HT1080 IDH1KD tx inactive.
Screening O=C1CC(SC(=Nc2ccccc2)Nc2ccccc2)C(=O)N1c1ccc(Cl)c(Cl)c1 (stereo not drawn) returned KB-V1 MDR tox 16µM, HT1080-NT tox inconclusive, KB-3-1 tox inconclusive, MCF10A rerep inconclusive, SW480 rereplic inconclusive and HT1080 IDH1KD tx inconclusive.
Screening O=C(/C=C/c1ccccc1)c1cc(Br)ccc(=O)c1O returned KB-V1 MDR tox inconclusive, HT1080-NT tox 18.4µM, KB-3-1 tox 11.6µM, MCF10A rerep inconclusive, SW480 rereplic inconclusive and HT1080 IDH1KD tx inconclusive.
CC(C)Cc1nnc(NC(=O)CCC(=O)N2CCN(Cc3ccc(F)cc3)CC2)s1 was read as KB-V1 MDR tox inactive, HT1080-NT tox inactive, KB-3-1 tox inactive, MCF10A rerep inactive, SW480 rereplic inactive and HT1080 IDH1KD tx inactive.
Screening O=S1(=O)N[C@H](Cc2ccccc2)COc2cc(N3CCC[C@@H]3CO)ccc21 returned KB-V1 MDR tox inactive, HT1080-NT tox inconclusive, KB-3-1 tox 21µM and HT1080 IDH1KD tx 23µM.
For Cc1c(Cl)cccc1NC(=O)Nc1cnccn1 the results were KB-V1 MDR tox inconclusive, HT1080-NT tox inactive, KB-3-1 tox 16µM, MCF10A rerep inactive, SW480 rereplic inactive and HT1080 IDH1KD tx inactive.
`C=CCn1c(-c2ccc(OC)c(OC)c2)n[nH]c1=S` gave KB-V1 MDR tox 16µM, HT1080-NT tox inactive, KB-3-1 tox inconclusive, MCF10A rerep inactive, SW480 rereplic inactive and HT1080 IDH1KD tx inactive.
For Cc1c(C(=O)N(C)C)sc2nc(-c3ccccn3)[nH]c(=O)c12 the results were KB-V1 MDR tox inconclusive, HT1080-NT tox inactive, KB-3-1 tox inactive, MCF10A rerep inactive, SW480 rereplic inactive and HT1080 IDH1KD tx inactive.
Screening COc1ccc(Br)cc1C(=O)Nc1cccc2ccc(C)nc12 returned KB-V1 MDR tox inactive and KB-3-1 tox inactive.
Screening OC(COc1ccccc1)CN1CCN(Cc2ccc3c(c2)OCO3)CC1 (stereo not drawn) returned KB-V1 MDR tox inactive, HT1080-NT tox inactive, KB-3-1 tox inactive, MCF10A rerep inactive, SW480 rereplic inactive and HT1080 IDH1KD tx inactive.
`CC[C@]12CCCN3CCc4c(n(c5ccccc45)[C@@](O)(C(=O)OC)C1)[C@@H]32` gave KB-V1 MDR tox inactive, HT1080-NT tox inactive, KB-3-1 tox inactive, MCF10A rerep inactive, SW480 rereplic inactive and HT1080 IDH1KD tx inactive.
CCc1nc2ccc(C(=O)NCCOc3ccc(OC)cc3)cn2c1N(CC)CCOC was read as KB-V1 MDR tox inconclusive, HT1080-NT tox inactive, KB-3-1 tox inactive and HT1080 IDH1KD tx inactive.

From PubChem BioAssay
